Experimental data published in the supplement of paper PMC11150407.
About 180 (8.6%) of roughly 2,100 compounds showed an effect of 50% or more. The list comes from a sample in which strong results are over-represented; it also holds similar structures and randomly drawn compounds.

What follows are compounds tested on MOLM1 and UCSD/AML1 (averaged) (assay: cell viability relative to DMSO control (POC); higher = less growth inhibition). Conditions: 1 µM; 72 h.
Experimental: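 Primary viability screen in the 3q26 EVI1-high AML cell lines MOLM1 and UCSD/AML1 (1.5e3 cells/well, 384-well), compounds at 1 uM for 72 h. ATP CellTiter-Glo read-out given as percent of viable cells over DMSO control (POC), averaged over duplicates. DMSO was the negative control and 5 uM etoposide the positive control. This mapping covers the MicroSource Spectrum and Selleck anticancer libraries (drug names).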

SMILES	cell viability
NC(=O)c1ccc(N)nc1	88%
CN1CCc2cc3c(cc2C1O)OCO3 (stereo not given)	102%
O=C(O)Cc1cnc[nH]1	101%
CC(C)C[C@H]1C(=O)N2CCC[C@H]2[C@]2(O)O[C@](NC(=O)[C@@H]3C=C4c5cccc6[nH]c(Br)c(c56)C[C@H]4N(C)C3)(C(C)C)C(=O)N12	108%
CC(C)=CCCC1(C)C=Cc2c(O)c3c(c(CC=C(C)C)c2O1)OC12C(=CC4CC1C(C)(C)OC2(C/C=C(/C)C(=O)O)C4O)C3=O (stereo not given)	99.7%
O=C1NC(=O)C(=O)C(=O)N1	100%
C[C@@]12C(=O)OC(=O)[C@]1(C)[C@H]1CC[C@@H]2O1	101%
CO[C@H]1[C@H](O)[C@H](O[C@H]2CC[C@@]3(C=O)[C@H](CC[C@@H]4[C@@H]3CC[C@]3(C)[C@@H](C5=CC(=O)OC5)CC[C@]43O)C2)O[C@@H](C)[C@@H]1O	1.75%
CCN1C[C@]2(COC)[C@H](O)C[C@H](OC)[C@@]34[C@@H]5C[C@@]6(O)[C@H](OC(=O)c7ccccc7)[C@@H]5[C@@](OC(C)=O)([C@@H]([C@H](OC)[C@H]23)[C@@H]14)[C@@H](O)[C@@H]6OC	100%
COc1cc(OC)c2c(c1)O[C@H](c1ccc(OC)c(OC)c1)[C@@H](O)C2	100%
Cc1[nH]c2ccccc2c1CN(C)C	109%
O=C1C(Cl)=C(Cl)C(=O)C(Cl)=C1Cl	114%
COc1cc([C@@H]2c3cc4c(cc3[C@H](OC(C)=O)[C@H]3COC(=O)[C@@H]23)OCO4)cc(OC)c1OC	34.9%
C=C(C)[C@H]1Cc2c(ccc3c2O[C@@H]2COc4cc(OC)c(OC)cc4[C@@H]2C3=O)O1	26.4%
CC[C@@H](C(=O)[C@@H](C)[C@@H](O)[C@H](C)[C@@H]1O[C@@H]([C@@H](CC)C(=O)O)CC[C@@H]1C)[C@H]1O[C@]2(C=C[C@@H](O)[C@]3(CC[C@@](C)([C@H]4CC[C@](O)(CC)[C@H](C)O4)O3)O2)[C@H](C)C[C@@H]1C	20.9%
CNC1CC(N)C(O)C(OC2OC(CO)C(O)C3OC4(OC(C(N)CO)C(O)C(O)C4O)OC23)C1O (stereo not given)	103%
O=C1C=C2C(=CCOC2O)O1 (stereo not given)	1.61%
CN1C[C@H](C(=O)N[C@]2(C)O[C@@]3(O)[C@@H]4CCCN4C(=O)[C@H](Cc4ccccc4)N3C2=O)C[C@@H]2c3cccc4[nH]cc(c34)C[C@H]21	112%
COc1cc2c(cc1OC)[C@@H]1C(=O)c3ccc(OC)c(CC=C(C)C)c3O[C@@H]1CO2	103%
CC[C@@H](C(=O)[C@@H](C)[C@@H](O)[C@H](C)[C@@H]1O[C@@H]([C@@H](CC)C(=O)O)CC[C@@H]1C)[C@H]1O[C@]2(C=C[C@@H](O)[C@]3(CC[C@@](C)([C@H]4CC[C@](O)(CC)[C@H](C)O4)O3)O2)[C@H](C)C[C@@H]1C [Salinomycin (Procoxacin)]	68.4%
